Drawing on ChEMBL document CHEMBL4513216, “Probing the Open Global Health Chemical Diversity Library for Multistage-Active Starting Points for Next-Generation Antimalarials” (ACS Infect Dis, 2020), this text covers INHIBITION for 53 compounds.

The campaign covered roughly 69,000 compounds. About 8,600 (12%) showed an effect of 50% or more. The full list was thinned out, with strong results kept by preference.

The test system of the test is Plasmodium berghei. Description: Screen against P. berghei liver stage (PbLuc), transformed with Luciferase, at 10uM. The format is functional, HepG2. To be noted: tested at 10 uM.
Take `CC(C)(C)NC(=O)Cn1nc(C2CC2)cc(C(F)(F)F)c1=O`: the INHIBITION is recorded as 28.7%. The result for `CSc1ccccc1C(=O)NCc1cc2n(n1)CCCN(CC(C)C)C2` reads 38.2%. The value for `CC(C)Oc1cccc(CN(C)C(=O)Nc2cccn(C)c2=O)c1` was -15%; that for `CC(C)(C)OC(=O)N1CCCc2ccc(NCc3cc[nH]c3)cc21` was 92.1%; that for `Cc1ccc(C)n1-c1ccsc1C(=O)NCC(=O)N1CCCC1` was -7.7%. The result for `CNc1nccnc1C1CN(Cc2ccc(OCC(=O)O)cc2)CCO1` (stereo not drawn) reads 26.7%; that for `CCC(CC)C(O)CNC(=O)Nc1cc(C)nn1C` (stereo not drawn), 11.6%; that for `c1cc(CN2CCN3C[C@H](Oc4cncnc4)C[C@H]3C2)ccn1`, -11.3%.

With `CS(=O)(=O)N1CC2(CCN(C3COC3)C2)Cc2ccccc21` (stereo not drawn), the INHIBITION turned out to be 55.7%.

With `Cc1cnn(CC2CCCN2Cc2cc(C)on2)c1` (stereo not drawn), the INHIBITION is given as 4.585%.

For `CCc1cc(NCc2cc(CC(C)C)on2)n2nccc2n1`, the INHIBITION worked out at 26.8%.

`CCOc1cc(CN(C)CC(=O)O)ccc1OC(F)F`: the INHIBITION is 21%. For the compound `O=C(c1ccncc1)N1C[C@H]2CC[C@@H](C1)N(C(=O)N1CCOCC1)C2`, the INHIBITION is on record as -20.6%. The result for `CN1CCCC(C(=O)N2CCC(Oc3ncccn3)CC2)C1` (stereo not drawn) reads 30.5%. The value for `COCC(=O)N1CC[C@@H](OCC2CC2)[C@@H]1Cc1cccnc1` was -31.4%. Turning to `Cc1ccc2nc(-c3nc4c([nH]3)CC(C)(C)CNC4=O)cn2c1`, the INHIBITION is given as 16.9%. For the compound `CC(=O)NC1CCN(c2nc(N(C)C)nc3c2CCN(C(C)=O)C3)CC1`, the INHIBITION came to 58.9%. The value for `Cc1cc(N(C)C)nc(C2(C)CCCN2C(=O)c2cnccn2)n1` (stereo not drawn) was 16.5%.

As to `CN1CCN(Cc2ccc(-c3ccc(-c4ccn[nH]4)cc3)nc2)CC1`, the INHIBITION is on record as 54.9%.

With `NC(=O)C1CCN(C(=O)c2cc(Br)ccc2-n2cnnn2)CC1`, the INHIBITION worked out at 28.6%.

Take `CCN(C(=O)CCCOC)C(c1ccc(Cl)cc1)c1ccccn1` (stereo not drawn): the INHIBITION is given as 31%. The value for `Cn1cccc1C(=O)N1CC[C@@]2(O)CCN(S(C)(=O)=O)C[C@H]2C1` was 42.1%. The result for `O=C(O)c1coc(COc2cccc3cnccc23)n1` reads -2.46%.

As to `CCCc1nnc(N2CCC3(CCC(=O)N(C)C3)CC2)o1`, the INHIBITION came to 47.2%.

In the case of `CCc1cnc(N)nc1NC(C)c1ccc(C)c(C)c1` (stereo not drawn), the INHIBITION is reported as 88.2%.

In the case of `CC(C(=O)Nc1sccc1C(N)=O)N(C)CCOc1ccccc1` (stereo not drawn), the INHIBITION amounted to 94%.

With `CN(C)C(=O)c1n[nH]c2c1CN(CC1CCCCC1)C2`, the INHIBITION was found to be 25.6%. The value for `CC(C)Oc1ccc(CN2CCN3CCN(C)CC3C2)cc1CO` (stereo not drawn) was -6.97%; that for `CCC(C)[C@H](N)c1nnc(SCC(=O)Nc2ccc(Br)cc2)o1` (stereo partly drawn) was 41.1%. The value for `Cn1cnc2c1CCN(CCS(=O)(=O)c1ccccc1)C2` was 24.4%; that for `CC(=O)N1[C@H](CN(C)C)C[C@@H]2CN(C(=O)c3cccc(F)c3)CC[C@@H]21` was 29.9%. The result for `COc1cc(N2CC[C@H]3O[C@@H](C(=O)NC4CCCC4)CC[C@H]32)ncn1` reads -5.31%. In the case of `COc1cccc(C2CCCN2C(=O)c2cc3c(nc2OC)CCC3)c1` (stereo not drawn), the INHIBITION worked out at -10.8%. The value for `CC(C)N(C)Cc1cn2c(n1)CN(C(=O)Cc1ccccc1)CC2` was 72.3%; that for `Cc1nc(CN2C(=O)CC[C@@H]3[C@H]2CCN3C2CCOC2)cs1` (stereo partly drawn) was -54.9%; that for `COCCCNC(=O)CN(C)C(=O)CN(C)c1ccc(C#N)cn1` was -12.1%. The result for `CC(C)NC1CCc2c(ccc(=O)n2CCN2CCCC2=O)C1` (stereo not drawn) reads -20.1%; that for `O=C1CSC(C(F)(F)F)c2c(O)nn(C3CCCCC3)c2N1` (stereo not drawn), 38.1%.

Consider `Cc1cnc(CN(Cc2ccccc2)CC(O)c2cccs2)cn1` (stereo not drawn), for which the INHIBITION is listed as -34.7%. `CS(=O)(=O)N1CCCC12CCCN(C(=O)c1ccncc1)C2` (stereo not drawn): the INHIBITION turned out to be 10.7%. The result for `O=C(Nc1ccc(Cl)cc1)c1nn(C2CCS(=O)(=O)C2)c2c1CCCC2` (stereo not drawn) reads 26.7%; that for `O=C(Nc1ccc(F)cc1)C(c1ccccc1)N1CCOCC1` (stereo not drawn), -3.94%.

As for `CCn1ncc2c1CN(C(=O)c1ccc3c(c1)OCO3)CC2COC` (stereo not drawn), the INHIBITION turned out to be 50.7%.

Consider `COc1c(CNC(c2ccccc2)c2ccc(F)cc2)c(C)nn1C` (stereo not drawn), for which the INHIBITION was 35.4%. The result for `Cc1cnc(C)c(N2CCN(Cc3ccc(-c4cc[nH]n4)o3)CC2)n1` reads -7.48%; that for `C=C(C)COc1cccc(CNCCc2nc(N)cc(O)n2)c1`, 52.6%. The result for `CCNC(=O)c1nnn(Cc2ccccc2)c1OC` reads -19%; that for `CC(C)Cn1cc2nc(N3CCCC3)[nH]cc-2c1=O`, 47.4%. For the compound `CCn1cnnc1CNC(=O)NC(C)c1cccs1` (stereo not drawn), the INHIBITION amounted to 31%. The value for `O=C(NCc1nnc2n1CCC2)NCC1(c2cccc(F)c2)CC1` was -14.6%. The value for `Cc1cccc(OCCN2CCN(Cc3cnn(CCO)c3)CC2)c1` was 32.9%.

As for `Cc1ccc(-n2ncc(C(=O)NC3CCCCC3)c2N)cc1`, the INHIBITION came to 66.5%. The result for `c1cncc(OCC2CC3(CCN(CC4CC4)CC3)CO2)c1` (stereo not drawn) reads 13.7%.
